This is an account of results in PubChem BioAssay (NCI).

Among the test systems are NCI-H23 lung; NCI-H226 lung; NCI-H322M lung; HOP-62 NSCLC; NCI-H460 lung; HOP-92 NSCLC; NCI-H522 lung; A549/ATCC NSCLC; 786-0 renal; COLO 205 colon.
Common to all, as to assay: NCI-60 one-dose screen, 48 h (100 = growth as untreated, 0 = no growth, -100 = all killed)
Conditions in all cases: 10 µM unless noted

Structures are written as SMILES. The panel holds about 83,000 compounds, 20% with a hit somewhere; the sample as a whole holds those more often.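 A percent growth of 40 corresponds to 60% growth inhibition; 0 means no net growth; -100 means all cells died. Active threshold: below 10.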 Values without a mark were called inactive. The source made the active and inactive calls.

With `O=C(COc1cccc(/C=C2\COc3ccc(Cl)cc3C2=O)c1)c1ccc(Cl)cc1`, the growth was 86.1% in the assay with NCI-H23 lung; 88.1% in the assay on NCI-H226 lung; 98.2% with NCI-H322M lung; 73.7% with HOP-62 NSCLC; 102% in the assay with NCI-H460 lung; 66.3% in the assay on HOP-92 NSCLC. In addition, the growth is 87.1% in the assay with NCI-H522 lung, 100% in the assay with A549/ATCC NSCLC, 98% in the assay with 786-0 renal and 116% with COLO 205 colon.

With `Clc1ccc2c(NCCCCNc3nc(N4CCCCC4)nc4ccccc34)ccnc2c1`, the growth with NCI-H23 lung is 53.1%; in the assay on NCI-H226 lung it was 35.8%; with NCI-H322M lung, 6.86% (active); in the assay with HOP-62 NSCLC, -11.1% (active); with NCI-H460 lung it was 6.3% (active); with HOP-92 NSCLC, -35.3% (active). Moreover, the growth was -18.6% (active) in the assay with NCI-H522 lung, 16.2% with A549/ATCC NSCLC, -90.3% (active) in the assay with 786-0 renal and -64.5% (active) in the assay on COLO 205 colon.

For `O=C(NCCN1CCOCC1)Nc1ccc(-c2cc3c(Nc4ccc(Oc5cccc(C(F)(F)F)c5)c(Cl)c4)ncnc3s2)cc1`, the growth in the assay with NCI-H23 lung is 27.4%; with NCI-H226 lung, 26.3%; in the assay on NCI-H322M lung, 18.7%; in the assay on HOP-62 NSCLC it was -26% (active); with NCI-H460 lung it was -39.8% (active); in the assay with HOP-92 NSCLC it was 16.4%. For the same compound, the growth in the assay on NCI-H522 lung is 27.3%; with A549/ATCC NSCLC, 4.01% (active); in the assay with 786-0 renal it was -43% (active); with COLO 205 colon, -56.7% (active).

For the compound `FC(F)(F)c1ccc(-c2cn3nc(-c4c[nH]c5ccc(Br)cc45)sc3n2)cc1`, the growth in the assay with NCI-H23 lung is 85.8%; with NCI-H226 lung, 79.1%; in the assay with NCI-H322M lung, 85.5%; with HOP-62 NSCLC it was 99.4%; in the assay on NCI-H460 lung, 100%; in the assay on HOP-92 NSCLC, 88%. The growth in the assay on NCI-H522 lung is 91.6%; in the assay on A549/ATCC NSCLC, 99%; in the assay with 786-0 renal, 106%; with COLO 205 colon, 91.8%.

As for `CC(=O)Nc1ccc(-n2c(O)c(/C=N/NC(=O)Cc3ccccc3Nc3c(Cl)cccc3Cl)sc2=S)cc1`, the growth is 95.4% in the assay with NCI-H23 lung; 104% with NCI-H226 lung; 102% with NCI-H322M lung; 99.7% in the assay on HOP-62 NSCLC; 101% in the assay on NCI-H460 lung; 92.7% in the assay on HOP-92 NSCLC. Moreover, the growth with NCI-H522 lung is 94.2%; in the assay with A549/ATCC NSCLC, 101%; with 786-0 renal, 102%; with COLO 205 colon, 119%.

Consider `COc1cccc(/C=N/NC(=O)c2ccccc2Nc2ccnc(C(F)(F)F)c2)c1O`, for which the growth in the assay with NCI-H23 lung is 30.8%; in the assay with NCI-H226 lung, -20.2% (active); in the assay with NCI-H322M lung it was 17.4%; with HOP-62 NSCLC, -6.28% (active); in the assay on NCI-H460 lung, -6.96% (active); with HOP-92 NSCLC it was 29.4%. Moreover, the growth was 18.6% in the assay on NCI-H522 lung, 14.3% in the assay with A549/ATCC NSCLC, -2.01% (active) with 786-0 renal and 2.9% (active) with COLO 205 colon.

On to `COc1cc(/C=C/C(=O)c2c(C)oc3nc[nH]c(=O)c23)cc(OC)c1OC`, for which the growth in the assay on NCI-H23 lung was 68.9%; in the assay with NCI-H226 lung, 92.1%; in the assay with NCI-H322M lung it was 85.8%; in the assay on HOP-62 NSCLC it was 101%; with NCI-H460 lung, 83.7%; in the assay with HOP-92 NSCLC, 96.4%. Moreover, the growth was 47.7% in the assay on NCI-H522 lung, 81.6% with A549/ATCC NSCLC, 94.3% in the assay with 786-0 renal and 95.4% with COLO 205 colon.

As to `CCC#CC[C@H](O)C/C=C1/C(=O)C=C[C@@H]1C/C=C\CCCC(=O)OC`, the growth in the assay on NCI-H23 lung was -13.4% (active); with NCI-H226 lung it was -62.8% (active); in the assay with NCI-H322M lung, 48.1%; in the assay with HOP-62 NSCLC, -8.26% (active); in the assay on NCI-H460 lung, -34.6% (active); in the assay with HOP-92 NSCLC, 35.8%. The growth in the assay with NCI-H522 lung is -90.1% (active); in the assay with A549/ATCC NSCLC, 32.6%; with 786-0 renal, -28.3% (active); with COLO 205 colon, -23% (active).

Take `CCC(=O)c1ccc(Cl)s1`: the growth with NCI-H23 lung was 104%; in the assay on NCI-H226 lung, 103%; in the assay with NCI-H322M lung, 134%; in the assay on HOP-62 NSCLC it was 109%; with NCI-H460 lung it was 99%; with HOP-92 NSCLC, 102%. Further, the growth in the assay on NCI-H522 lung is 93.7%; in the assay on A549/ATCC NSCLC, 98.7%; with 786-0 renal, 105%; in the assay on COLO 205 colon, 101%.

For the compound `C[n+]1ccccc1/C=C/c1ccc2cccc(O)c2n1`, the growth with NCI-H23 lung was 103%; in the assay with NCI-H226 lung it was 86.8%; in the assay with NCI-H322M lung, 136%; with HOP-62 NSCLC, 91.1%; in the assay on NCI-H460 lung it was 102%; in the assay on HOP-92 NSCLC, 106%. The growth with NCI-H522 lung was 99.8%; in the assay on A549/ATCC NSCLC, 9.6% (active); in the assay on 786-0 renal, 104%; in the assay on COLO 205 colon, 63.3%.

`C=CCSSC1N=CNc2nc[nH]c21` (stereo not given): the growth in the assay on NCI-H23 lung is 54.6%; with NCI-H226 lung it was 73%; in the assay on NCI-H322M lung it was 42.8%; with HOP-62 NSCLC it was 1.1% (active); with NCI-H460 lung it was 52.5%; in the assay on HOP-92 NSCLC it was 30.8%. Besides, the growth was 0.803% (active) in the assay on NCI-H522 lung, 95.1% with A549/ATCC NSCLC, 13.9% in the assay on 786-0 renal and 34.9% in the assay on COLO 205 colon.

As for `N#Cc1c(-c2ccc(Cl)cc2)nc(N/N=C/c2cccc(Br)c2)nc1N1CCOCC1`, the growth with NCI-H23 lung is 98.3%; with NCI-H226 lung, 92.3%; in the assay with NCI-H322M lung it was 90.6%; with HOP-62 NSCLC, 90.9%; in the assay on NCI-H460 lung, 87%; in the assay with HOP-92 NSCLC, 71.2%. The growth is 91.1% with NCI-H522 lung, 80.4% in the assay with A549/ATCC NSCLC, 61.8% in the assay on 786-0 renal and 44% in the assay on COLO 205 colon.

For `O=C(Cc1ccc(/C=C/C(=O)c2ncc[nH]2)cc1)Nc1ccc(F)cc1`, the growth is 24.2% in the assay with NCI-H23 lung; 61.3% with NCI-H226 lung; 33.3% with NCI-H322M lung; 20.5% with HOP-62 NSCLC; 1.46% (active) in the assay on NCI-H460 lung; 69.7% in the assay with HOP-92 NSCLC. The growth is 22.2% with NCI-H522 lung, 25.6% with A549/ATCC NSCLC, 23.7% in the assay on 786-0 renal and 20.5% in the assay on COLO 205 colon.

Regarding `C#CCOc1ccc2ncnc(N3CCN(C(=O)CCl)CC3)c2c1`, the growth with NCI-H23 lung was 93.3% [8.25 µM]; with NCI-H226 lung it was -15.9% [8.25 µM] (active); in the assay with NCI-H322M lung, 99.3% [8.25 µM]; in the assay on HOP-62 NSCLC, 85% [8.25 µM]; with NCI-H460 lung it was 101% [8.25 µM]; in the assay with HOP-92 NSCLC, 88.7% [8.25 µM]. In addition, the growth is -59.5% [8.25 µM] (active) in the assay on NCI-H522 lung, 100% [8.25 µM] in the assay on A549/ATCC NSCLC, 94.5% [8.25 µM] in the assay on 786-0 renal and 96.1% [8.25 µM] in the assay on COLO 205 colon.
